# Bioassay records: PubChem, several laboratories
# rCAG RNA binder = binders of r(CAG) RNA repeats, primary screen, biochemical, fluorescence; inhibition, % at 3 µM; r(CAG) RNA repeat, TO-PRO-1 dye displacement fluorescence; actives 1.3% (n = 370,000);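 active = inhibition above the plate cutoff, the mean of all test compounds on that plate plus 3 SD, cut at about 35% in these data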;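 note: 0% = DMSO alone and 100% = 100 µM mitoxantrone as full dye displacement; higher means more dye released from RNA so lower well fluorescence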
# GRIN3A LBD mod = binders of NR3A ligand-binding domain, primary screen, biophysical, differential scanning fluorimetry, uHTS; Glutamate receptor ionotropic, NMDA 3A (GRIN3A) ligand-binding domain; NR3A LBD differential scanning fluorimetry, Tm shift; 0% = protein alone, 100% = glycine-bound protein; Tm shift relative to glycine control, % at 25 µM; actives 2.5% (n = 340,000); AID 1259313, 2017;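 active = melting temperature shift of at least 10% of the positive control shift, at one fixed dose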
# FAS-TE inh = FAS thioesterase domain inhibitors, primary screen, biochemical, fluorescence intensity, uHTS | recombinant FAS-TE, OMFH fluorogenic substrate, fluorescence endpoint | inhibition, % at 15 µM | actives 0.67% (n = 360,000) | AID 602261, 2012;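 active = compounds whose normalised, plate-corrected inhibition of enzyme fluorescence in the single-dose primary screen is 50% or more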;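 note: 0% = DMSO with enzyme and 100% = substrate without enzyme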
# Myeloid diff 2 = induction of myeloid progenitor differentiation, primary screen, cell-based, flow cytometry, MLPCN library; ER-HoxA9 myeloid progenitors, lysozyme-GFP differentiation; calls only at 10 µM; actives 1% (n = 360,000); AID 624256, 2012;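 active = normalized GFP-positive differentiation at or above the plate's own cutoff, the solvent-only control mean plus 3 SD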;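 note: cells exposed to compound for four days before flow analysis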
# MPTP inh = mitochondrial permeability transition pore inhibitors, primary screen, biochemical, isolated mouse mitochondria, absorbance. Ca2+ swelling absorbance, 30 min. inhibition, % at 10 µM. actives 1.4% (n = 360,000). AID 602449, 2012;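 active = inhibition of 50% or more, scaled per plate between neutral and stimulator controls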;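 note: 0% = DMSO wells given calcium and 100% = 1 mM EGTA wells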
# rCAG binder conf = small molecules binding CAG repeat RNA – biochemical, fluorescence, confirmation; actives 70% (n = 4,300); inhibition, % at 3 µM; r(CAG) RNA repeat, TO-PRO-1 dye displacement fluorescence; AID 652065, 2013; shares compounds with rCAG RNA binder;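 active = inhibition above a per-plate cutoff, the mean inhibition of sample wells plus 3 SD, cut at about 35% in these data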;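 note: loss of TO-PRO-1 fluorescence as compound displaces dye from 1x1 AA loop RNA; 0% = DMSO only wells and 100% = 100 µM mitoxantrone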
# dCAG dye counter = displacement of TO-PRO-1 from CAG DNA duplex, counter-screen for rCAG RNA repeat binder project, biochemical, fluorescence, TO-PRO-1 dye, d(CAG) DNA oligo. inhibition, % at 3 µM. shares compounds with rCAG RNA binder. d(CAG) DNA oligo TO-PRO-1 dye displacement. actives 94% (n = 4,300). AID 652068, 2013;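 active = inhibition above its plate's cutoff, the mean test-well inhibition plus 3 SD, cut at about 4.8% in these data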;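 note: 0% = DNA dye mix with DMSO and 100% = 100 µM mitoxantrone; hits displace the dye from DNA and so lower well fluorescence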
# An asterisk follows results filed as active; i = inactive; nt = no result shown. Shown are actives, neighbours in structure and some others; about 5.7% of the full set was active somewhere.
SMILES,rCAG RNA binder,GRIN3A LBD mod,FAS-TE inh,Myeloid diff 2,MPTP inh,rCAG binder conf,dCAG dye counter
COc1cc2cc3c(N)c(C(=O)Nc4sc(C)c(C)c4C#N)sc3nc2cc1OC,53.1*,18.9*,-3.2,i,2.3,61.5*,31.1*
CCOc1cc(/C=C2\SC(=S)N(C(C(=O)O)c3ccccc3)C2=O)ccc1O (configuration not stated),65.8*,-0.5,8.2,i,9.7,61.9*,25.4*
CC(C)(C)c1nc(Sc2ccc([N+](=O)[O-])cn2)n[nH]1,0.2,-0.6,12.6,i,0.5,nt,nt
COc1ccc(C(=O)/C=C/Nc2ccc(S(=O)(=O)Nc3onc(C)c3C)cc2)cc1,46.5*,-7.5,-5.0,i,2.0,48.8*,18.4*
O=C1c2ccccc2C(O)(c2ccccc2)N1c1ccc([N+](=O)[O-])cc1Cl (configuration not stated),40.4*,-6.9,-6.6,i,1.5,40.5*,10.2*
CC(O)CNc1nc2c(c(=O)n(C)c(=O)n2C)n1Cc1cccc(C(F)(F)F)c1 (configuration not stated),-7.7,-4.1,-4.5,i,0.0,nt,nt
CCCCCC(=O)Nc1nc(C)c(-c2csc(Nc3cc(Cl)ccc3OC)n2)s1,39.5*,1.9,10.9,i,0.1,26.7,13.3*
CCOc1ccc(-n2c(SCC(=O)Nc3ccc(S(=O)(=O)Nc4cc(C)nc(C)n4)cc3)nnc2-c2ccco2)cc1,40.4*,nt,nt,nt,nt,39.7*,13.9*
Cc1ccc(S(=O)(=O)N2[C@@H](c3ccc(F)cc3)C(C(=O)O)=CC[C@H]2c2cccc(Cl)c2)cc1,7.7,-19.1,3.4,i,3.2,nt,nt
CN(C)C1CCCCC=CC(=O)NC1 (configuration not stated),-0.2,nt,-3.7,i,0.2,nt,nt
CNc1cccc(-c2ccc(C(=O)N3CCOCC3)cc2)n1,1.3,nt,-8.2,i,-0.5,nt,nt
COc1cccc2cc(C(=O)C3=C(O)C(=O)N(c4cc(C)on4)C3c3cccs3)oc12 (configuration not stated),43.8*,-9.3,4.3,i,0.7,61.7*,26.6*
COc1ccc(-c2nn(-c3ccccc3)cc2/C=C(\CC(=O)O)c2nc3ccccc3s2)cc1OC,53.3*,-10.4,25.9,i,0.2,63.5*,21.6*
COc1cc(C=NNC(=O)c2ccccc2NS(=O)(=O)c2cccs2)cc(OC)c1O,42.4*,-0.3,-2.6,i,-0.3,50.9*,12.0*
COc1ccccc1/C=C/C=c1\sc2nc(=O)c(Cc3ccccc3)nn2c1=O,40.4*,0.9,4.4,i,-2.4,49.9*,21.5*
O=C(CN1C(=O)S/C(=C\c2ccc(O)c([N+](=O)[O-])c2)C1=O)Nc1ccc(N2CCOCC2)cc1,-0.7,0.3,-1.3,i,0.3,nt,nt
Cc1cc(C)n(CC(=O)N/N=C/c2cc([N+](=O)[O-])ccc2O)n1,5.2,-2.2,20.1,i,28.9,nt,nt
Cc1ccc(/C=N/NC(=O)c2cccc3ccccc23)o1,4.2,1.3,0.6,i,0.8,nt,nt
Cc1nc2ccccn2c1C(=O)CSc1ccccc1Cl,0.2,3.0,-13.2,i,0.7,nt,nt
